The values below come from PubChem BioAssay (Tox21).

The nature of assay [1]: qHTS assay to test for compound auto fluorescence at 535 nm (green) in HEK293 cells (AID 720680). (In general: In qHTS, concentration-response curves come from the screen itself.)
Assay [2] can be described thus: qHTS assay to test for compound auto fluorescence at 460 nm (blue) in HEK293 cell free culture (AID 720681). In short, it runs like this: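 Test compounds were pinned into cell-free culture medium (DMEM with 10% FBS) and fluorescence was read directly at Ex/Em 405/460 nm. Signals were expressed as fluorescence equivalents of triamterene, with DMSO vehicle as control.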

Assay [3] can be described thus: qHTS assay to test for compound auto fluorescence at 535 nm (green) in HEK293 cell free culture (AID 720682). In a few lines: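 No cells present: wells hold DMEM supplemented with 10% FBS, into which compound or vehicle is pinned. Green emission is then recorded (485 nm excitation, 535 nm emission) and scaled to fluorescein.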
A short description of assay [4]: qHTS assay to test for compound auto fluorescence at 590 nm (red) in HEK293 cell free culture (AID 720683). In short, it runs like this: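 Tox21 10K library compounds were pinned into cell-free DMEM with 10% FBS and fluorescence was read at excitation 540 nm. Activity is expressed as Rose Bengal sodium equivalency.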
Assay [5] in a line: qHTS assay to test for compound auto fluorescence at 590 nm (red) in HepG2 cell free culture (AID 720684). In short, it runs like this:
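Red fluorescence (540 nm excitation, 590 nm emission) was measured after compound transfer into cell-free MEM supplemented with 10% FBS. Values are equivalencies against Rose Bengal sodium.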

Assay [6] in a line: qHTS assay to test for compound auto fluorescence at 460 nm (blue) in HepG2 cell free culture (AID 720685). In short, it runs like this: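 Compound (23 nL) or DMSO pinned into cell-free MEM with 10% FBS; blue fluorescence read at 405/460 nm excitation/emission, expressed as auto-fluorescence equivalency to triamterene.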
Assay [7] can be described thus: qHTS assay to test for compound auto fluorescence at 535 nm (green) in HepG2 cell free culture (AID 720686).
Assay [8] in a line: qHTS assay to test for compound auto fluorescence at 460 nm (blue) in HepG2 cells (AID 720687). In short, it runs like this:
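Cells (2,000/well in MEM with 10% FBS) attached overnight at 37 C, then were exposed to compound or DMSO for 1 hr at 37 C, 5% CO2. Fluorescence read at Ex/Em 405/460 nm, expressed as triamterene-equivalent signal.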

For assay [9], the target named is Glucocorticoid receptor (Homo sapiens) (UniProt P04150). The assay can be described thus: qHTS assay to identify small molecule agonists of the glucocorticoid receptor (GR) signaling pathway (AID 720691; active means well fitted activation curve with a large enough effect in the signal ratio in the repeat runs, not every such curve was filed as active; the % refers to the signal ratio; further: potency means the concentration at half of the fitted maximal effect). In a few lines:
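Reporter read-out: fluorescence intensity following 2 h room-temperature LiveBLAzer B/G FRET substrate loading. Prior step: GR-bla HeLa cells held 4 h, then treated 18 h at 37 C.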

For assay [10] the target is unchanged. The assay is described as follows: qHTS assay to identify small molecule antagonists of the glucocorticoid receptor (GR) signaling pathway (AID 720692; active means well fitted inhibition curve with a large enough effect in the signal ratio in the repeat runs, not every such curve was filed as active; the % refers to the signal ratio; further: potency means the concentration at half of the fitted maximal effect). In a few lines:
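Dexamethasone (5 nM final) stimulated a stably integrated GRE-beta-lactamase reporter in HeLa cells during 18 h co-incubation with compounds; signal was quantified as fluorescence intensity of B/G FRET substrate after 2 h.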

Assay [11] in a line: qHTS assay for identifying genotoxic compounds that show differential cytotoxicity against isogenic chicken DT40 cell lines with known DNA damage response pathways - wild type cell line (AID 743012). Further: nearly all actives have a fitted effect of over 60% in size. Further: potency means the concentration at half of the fitted maximal effect. In short, it runs like this:
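Using parental DT40 (300 cells/well), compounds delivered in DMSO incubate 40 h at 37 C/5% CO2. CellTiter-Glo reagent then stands 30 min at room temperature, and luminescence gives cell viability.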

Assay [12] can be described thus: qHTS assay for identifying genotoxic compounds that show differential cytotoxicity against isogenic chicken DT40 cell lines with known DNA damage response pathways - Rev3 mutant cell line (AID 743014). Further: nearly all actives have a fitted effect of over 55% in size. Further: potency means the concentration at half of the fitted maximal effect.
Assay [13] can be described thus: qHTS assay for identifying genotoxic compounds that show differential cytotoxicity against isogenic chicken DT40 cell lines with known DNA damage response pathways - Rad54/Ku70 mutant cell line (AID 743015). Further: nearly all actives have a fitted effect of over 60% in size. Further: potency means the concentration at half of the fitted maximal effect.
Assay [14] is described as follows: qHTS assay to identify small molecule antagonists of the androgen receptor (AR) signaling pathway - cell viability counter screen (AID 743033; further: nearly all actives have a fitted effect of over 45% in size; further: potency means the concentration at half of the fitted maximal effect).
Assay [15] is described as follows: qHTS assay to identify small molecule antagonists of the androgen receptor (AR) signaling pathway using the MDA cell line - cell viability counter screen (AID 743041; further: nearly all actives have a fitted effect of over 45% in size). In short, it runs like this: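 MDA-kb2 AR-luc human breast carcinoma cells (MMTV-luciferase, AR/GR responsive) were treated with compounds plus R1881 agonist for 16 h at 37 °C. Viability was read as CellTiter-Fluor fluorescence in the same wells as the reporter assay.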

The nature of assay [16]: qHTS assay to identify small molecule antagonists of the thyroid receptor (TR) signaling pathway - cell viability counter screen (AID 743064). Further: nearly all actives have a fitted effect of over 50% in size. In a few lines: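 Rat GH3 pituitary tumor cells stably expressing two TR response elements driving luciferase were plated, rested 4 h, then dosed with library compounds and T3 (1 nM final). After 23.5 h at 37 °C, CellTiter-Fluor was added for 30 min and fluorescence recorded.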

The nature of assay [17]: qHTS assay to identify small molecule antagonists of the glucocorticoid receptor (GR) signaling pathway - cell viability counter screen (AID 720693). Further: nearly all actives have a fitted effect of over 55% in size.
Assay [18] concerns the target Androgen receptor (Homo sapiens) (UniProt P10275). The assay can be described thus: qHTS assay to identify small molecule antagonists of the androgen receptor (AR) signaling pathway (AID 743035; active means well fitted inhibition curve with a large enough effect in the signal ratio in the repeat runs, not every such curve was filed as active; the % refers to the signal ratio). In a few lines:
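Using qHTS, AR-UAS-bla GripTite HEK293 cells received compound, then R1881, and were cultured 16 h at 37C/5% CO2 before a 2 h room-temperature LiveBLAzer B/G FRET substrate step and fluorescence measurement.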

Assay [19] has the same target. The assay can be described thus: qHTS assay to identify small molecule agonists of the androgen receptor (AR) signaling pathway (AID 743036; active means well fitted activation curve with a large enough effect in the signal ratio in the repeat runs, with a control signal flat, not every such curve was filed as active; the % refers to the signal ratio). In short, it runs like this:
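Quantitative HTS of the Tox21 10K library in HEK293 cells bearing a stably integrated UAS-controlled beta-lactamase reporter. Compound exposure lasted 16 h at 37C. Reporter activity was detected by FRET substrate fluorescence after 2 h at room temperature.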

Assay [20] shares this target. The assay is described as follows: qHTS assay to identify small molecule antagonists of the androgen receptor (AR) signaling pathway using the MDA cell line (AID 743042; further: nearly all actives have a fitted effect of over 55% in size). In short, it runs like this: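 MDA-kb2 cells (human breast carcinoma, stably carrying an MMTV-luciferase reporter responsive to AR and GR) were plated at 3,000 cells/well and preincubated 5 hr at 37C, then given compound plus R1881 agonist for 16 h. ONE-Glo luminescence was read.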

Structures are written as SMILES. “And” between values parts separate entries of the source, which are not always exact repeats. Identical values can stand only once. Inconclusive results are not listed. Some structures have more than one record in an assay (separate samples or runs), and their calls can disagree. The source made the active and inactive calls. Unless noted, the call rests on the fitted dose curve; in most records, active means well fitted curve in the direction sought with a large enough effect in the repeat runs; inconclusive means weak or mixed curves; inactive means no such curve, though single readings can be large; an effect the other way counts as inactive or inconclusive.

Chain of Androgen receptor (Homo sapiens) (P10275 whole entry, looked up): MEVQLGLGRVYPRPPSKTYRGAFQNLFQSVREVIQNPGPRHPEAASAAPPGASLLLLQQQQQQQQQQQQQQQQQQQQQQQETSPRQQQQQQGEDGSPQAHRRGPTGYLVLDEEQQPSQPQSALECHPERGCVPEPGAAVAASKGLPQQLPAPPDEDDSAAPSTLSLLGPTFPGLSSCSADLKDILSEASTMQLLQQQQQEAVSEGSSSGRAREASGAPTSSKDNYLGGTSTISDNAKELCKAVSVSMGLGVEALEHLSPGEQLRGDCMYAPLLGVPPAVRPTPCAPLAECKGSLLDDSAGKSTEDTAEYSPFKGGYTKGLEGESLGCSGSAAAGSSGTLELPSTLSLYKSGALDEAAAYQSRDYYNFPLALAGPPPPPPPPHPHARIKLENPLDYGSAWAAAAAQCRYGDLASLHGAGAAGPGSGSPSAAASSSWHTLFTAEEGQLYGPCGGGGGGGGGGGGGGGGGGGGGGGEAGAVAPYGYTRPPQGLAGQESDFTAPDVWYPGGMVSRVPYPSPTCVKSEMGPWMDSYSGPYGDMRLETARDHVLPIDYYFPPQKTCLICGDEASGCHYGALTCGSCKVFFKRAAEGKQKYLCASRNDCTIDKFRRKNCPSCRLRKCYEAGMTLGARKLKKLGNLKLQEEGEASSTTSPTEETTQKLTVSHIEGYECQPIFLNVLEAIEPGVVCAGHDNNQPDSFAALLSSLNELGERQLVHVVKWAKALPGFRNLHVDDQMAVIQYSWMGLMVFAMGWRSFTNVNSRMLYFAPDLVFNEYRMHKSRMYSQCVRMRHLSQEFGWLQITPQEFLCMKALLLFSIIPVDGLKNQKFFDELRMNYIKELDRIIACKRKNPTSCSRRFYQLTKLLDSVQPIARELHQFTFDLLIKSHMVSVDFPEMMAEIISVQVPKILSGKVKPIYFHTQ
Chain of Glucocorticoid receptor (Homo sapiens) (P04150 whole entry, looked up): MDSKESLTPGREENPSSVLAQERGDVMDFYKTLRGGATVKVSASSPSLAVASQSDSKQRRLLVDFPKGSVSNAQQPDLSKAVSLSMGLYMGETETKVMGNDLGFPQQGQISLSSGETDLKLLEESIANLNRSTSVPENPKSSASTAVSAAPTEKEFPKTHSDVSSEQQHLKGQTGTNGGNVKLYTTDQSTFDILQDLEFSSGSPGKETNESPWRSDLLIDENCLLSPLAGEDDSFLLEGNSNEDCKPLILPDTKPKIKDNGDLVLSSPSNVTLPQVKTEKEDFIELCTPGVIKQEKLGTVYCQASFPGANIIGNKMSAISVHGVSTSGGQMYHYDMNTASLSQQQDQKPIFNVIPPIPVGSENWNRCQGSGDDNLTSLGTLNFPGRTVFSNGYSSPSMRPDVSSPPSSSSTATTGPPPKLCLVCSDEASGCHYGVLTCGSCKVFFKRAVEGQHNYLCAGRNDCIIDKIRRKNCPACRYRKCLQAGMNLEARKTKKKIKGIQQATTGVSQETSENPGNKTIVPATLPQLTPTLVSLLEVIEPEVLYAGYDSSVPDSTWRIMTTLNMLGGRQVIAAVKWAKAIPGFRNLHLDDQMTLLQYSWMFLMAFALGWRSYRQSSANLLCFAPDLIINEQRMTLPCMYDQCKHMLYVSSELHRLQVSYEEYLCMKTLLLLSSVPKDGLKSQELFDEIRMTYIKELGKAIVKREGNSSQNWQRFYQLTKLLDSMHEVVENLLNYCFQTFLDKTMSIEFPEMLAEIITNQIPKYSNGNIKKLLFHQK

Turning to `COc1ccc(C(=O)c2ccccc2O)c(O)c1`, the Potency result in assay [1], in [2], in [3], in assay [4], in assay [5] and in assay [6] was “inactive” each time. Further, the Potency result in assay [7], in [8], in [9], in assay [10], in [11] and in [12] was “inactive” in each case. Further, the Potency entry in [13], in assay [14], in assay [15] and in [16] was “inactive” throughout.

On to `Nc1ccc2c(c1)C(=O)c1ccccc1C2=O`, for which the Potency result in [1], in assay [2], in [3], in assay [4], in assay [5] and in assay [6] was “inactive” throughout. The Potency entry in [7], in assay [8], in assay [9] and in [17] was “inactive” in each case. Also, the Potency in [12] is 60 µM (active) and inactive; in assay [13] it was 9.51 µM (active) and 12.2 µM (active); in assay [14] it was 48.1 µM (active) and inactive.

For the compound `CCCCCCOCCOCCO`, the Potency result in assay [1], in assay [2], in [3], in [4], in assay [5] and in [6] was “inactive” each time. The Potency entry in [7], in [8], in [9], in [10], in [17] and in assay [11] was “inactive” in each case. In addition, the Potency entry in [12], in assay [14], in assay [15] and in assay [16] was “inactive” in each case.

Consider `C[C@]12C=CC(=O)C=C1CC[C@H]1[C@@H]3C[C@@H](O)[C@](O)(C(=O)CO)[C@@]3(C)C[C@H](O)[C@@]12F`, for which the Potency result in assay [1], in [2], in assay [3], in assay [4], in [5] and in [6] was “inactive” each time. The Potency result in assay [7], in [8], in assay [15] and in assay [16] was “inactive” each time. Moreover, the Potency in assay [9] is 301 nM (active) and 61.6 nM (active); in assay [11], 68.6 µM (active); in assay [12], 8.63 µM (active).

As for `c1ccc2c(c1)[nH]c1ccccc12`, the Potency result in [1], in [2], in assay [3], in [4], in assay [5] and in [6] was “inactive” throughout. Besides, the Potency result in [7], in assay [8], in [9], in [10], in [17] and in assay [11] was “inactive” in each case. Moreover, the Potency result in assay [12], in assay [14], in assay [18], in assay [15] and in assay [20] was “inactive” in each case. Besides, the compound was called inactive in assay [19].

As for `CC(=O)O[C@]1(C(C)=O)CC[C@H]2[C@@H]3C=C(C)C4=CC(=O)CC[C@]4(C)[C@H]3CC[C@@]21C`, the Potency result in assay [1], in [2], in assay [3], in assay [4], in assay [5] and in assay [6] was “inactive” each time. Moreover, the Potency result in assay [7], in assay [8], in [17] and in [14] was “inactive” each time. The Potency is 51.2 nM (active) and 61.6 nM (active) in assay [9]; 91 nM (active) and 77.6 nM (active) in [10]; 11.4 µM (active) and 13.7 µM (active) in [11]; 12.7 µM (active) and 17.2 µM (active) in assay [12].

In the case of `O=C(O)COCCN1CCN(C(c2ccccc2)c2ccc(Cl)cc2)CC1` (stereo not given), the Potency result in assay [1], in assay [2], in assay [3], in [4], in assay [5] and in assay [6] was “inactive” throughout. Also, the Potency result in assay [7] and in [8] was “inactive” in each case.

Consider `CC1(C)C(C=C(Cl)Cl)C1C(=O)OCc1cccc(Oc2ccccc2)c1` (stereo not given), for which the Potency result in [1], in [2], in [3], in assay [4], in assay [5] and in assay [6] was “inactive” throughout. Further, the Potency result in assay [7], in [8], in assay [9], in assay [10], in [17] and in assay [11] was “inactive” throughout. Also, the Potency result in [12], in assay [13], in assay [18] and in assay [20] was “inactive” throughout. In addition, the outcome in [19] was inactive.
